The source of these data is paper PMC7862700, “An all-to-all approach to the identification of sequence-specific readers for epigenetic DNA modifications on cytosine”.

Common to all, as to assay: DAPPL (digital affinity profiling via proximity ligation, sequencing); 10 mM Tris-HCl pH 7.5, 50 mM NaCl, 1 mM DTT, 4% glycerol, room temperature, 30 min; GST-TFs on glutathione beads, 16-mer random dsDNA library, 0.1% formaldehyde crosslink after washing; high values mean tight binding
Assay [1] deals with T1, FEV (Homo sapiens, UniProt Q99581 1-238).
T1 sequence: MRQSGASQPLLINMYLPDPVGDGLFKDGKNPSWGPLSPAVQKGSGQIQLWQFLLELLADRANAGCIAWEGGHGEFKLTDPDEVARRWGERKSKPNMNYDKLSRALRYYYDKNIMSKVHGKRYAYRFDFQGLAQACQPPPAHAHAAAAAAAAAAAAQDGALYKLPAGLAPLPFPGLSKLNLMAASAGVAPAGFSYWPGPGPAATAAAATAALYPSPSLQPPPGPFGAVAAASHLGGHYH
As to conditions: protein: recombinant; tags: N-terminal GST; dsDNA, one strand shown. The essentials:
(§1)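 A tag-only sample was pooled with DNA-barcoded human transcription factors that had been expressed in yeast as GST fusions and captured on glutathione beads. The pools were incubated for 30 min at room temperature with 200 nmole of a random double-stranded 16-mer DNA library in Tris/NaCl/DTT/glycerol buffer, then washed, crosslinked with 0.1% formaldehyde, proximity-ligated (BsaI/T4 ligase, 1 h, 37 °C), PCR-amplified and sequenced on an Illumina NextSeq500. Binding signal is each hexamer's read frequency for a factor divided by its frequency for the tag-only sample.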

Assay [2] deals with ETV5 (Homo sapiens, UniProt P41161 1-510). As to conditions: protein: recombinant; tags: N-terminal GST; dsDNA, one strand shown. A digest of the protocol:
as §1

Assay [3] concerns the target HSF1 (Homo sapiens, UniProt Q00613 1-529). The settings on record: protein: recombinant; tags: N-terminal GST; chain copies: 3; dsDNA, one strand shown. The essentials:
as §1

Assay [4] deals with T2, SPIC (Homo sapiens, UniProt Q8N5J4 1-248).
T2 sequence: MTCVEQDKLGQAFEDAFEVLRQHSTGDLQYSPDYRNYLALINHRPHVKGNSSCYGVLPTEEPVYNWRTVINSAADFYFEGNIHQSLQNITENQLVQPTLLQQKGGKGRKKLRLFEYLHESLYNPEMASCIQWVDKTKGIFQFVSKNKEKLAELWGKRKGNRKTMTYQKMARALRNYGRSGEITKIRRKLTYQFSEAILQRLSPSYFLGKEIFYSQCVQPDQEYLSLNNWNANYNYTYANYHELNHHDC
As to conditions: protein: recombinant; tags: N-terminal GST; dsDNA, one strand shown. A digest of the protocol: as §1

Assay [5] addresses ELF4 (Homo sapiens, UniProt Q99607 1-663). The settings on record: protein: recombinant; tags: N-terminal GST; dsDNA, one strand shown. The essentials:
as §1

For assay [6], the target named is T3, ELK4 (Homo sapiens, UniProt P28324-2 1-405).
T3 sequence: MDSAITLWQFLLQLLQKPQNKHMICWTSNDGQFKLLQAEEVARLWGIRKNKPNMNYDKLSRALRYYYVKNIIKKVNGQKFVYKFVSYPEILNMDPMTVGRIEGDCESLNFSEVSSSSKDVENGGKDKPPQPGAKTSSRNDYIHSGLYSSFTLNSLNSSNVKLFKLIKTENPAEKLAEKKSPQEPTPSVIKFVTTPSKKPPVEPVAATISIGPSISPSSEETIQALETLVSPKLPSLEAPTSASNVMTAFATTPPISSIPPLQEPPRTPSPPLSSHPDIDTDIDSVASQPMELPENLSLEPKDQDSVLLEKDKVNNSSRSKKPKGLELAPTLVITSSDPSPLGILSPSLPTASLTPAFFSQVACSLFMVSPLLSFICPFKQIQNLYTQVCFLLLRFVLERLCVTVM
As to conditions: protein: recombinant; tags: N-terminal GST; dsDNA, one strand shown. A digest of the protocol:
as §1

Assay [7] has as its target T4, ETV2 (Homo sapiens, UniProt O00321 1-342).
T4 sequence: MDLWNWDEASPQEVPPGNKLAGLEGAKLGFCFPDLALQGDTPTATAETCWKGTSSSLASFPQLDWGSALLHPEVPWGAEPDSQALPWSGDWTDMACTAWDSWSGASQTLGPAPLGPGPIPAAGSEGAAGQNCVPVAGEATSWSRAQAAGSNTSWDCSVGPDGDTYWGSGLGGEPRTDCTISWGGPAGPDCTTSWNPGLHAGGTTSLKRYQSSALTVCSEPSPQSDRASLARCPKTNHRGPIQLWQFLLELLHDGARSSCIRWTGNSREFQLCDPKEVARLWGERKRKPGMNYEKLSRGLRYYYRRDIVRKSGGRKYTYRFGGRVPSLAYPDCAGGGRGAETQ
As to conditions: protein: recombinant; tags: N-terminal GST; dsDNA, one strand shown. A digest of the protocol: as §1

Assay [8] deals with T5, ELF3 (Homo sapiens, UniProt P78545 1-371).
T5 sequence: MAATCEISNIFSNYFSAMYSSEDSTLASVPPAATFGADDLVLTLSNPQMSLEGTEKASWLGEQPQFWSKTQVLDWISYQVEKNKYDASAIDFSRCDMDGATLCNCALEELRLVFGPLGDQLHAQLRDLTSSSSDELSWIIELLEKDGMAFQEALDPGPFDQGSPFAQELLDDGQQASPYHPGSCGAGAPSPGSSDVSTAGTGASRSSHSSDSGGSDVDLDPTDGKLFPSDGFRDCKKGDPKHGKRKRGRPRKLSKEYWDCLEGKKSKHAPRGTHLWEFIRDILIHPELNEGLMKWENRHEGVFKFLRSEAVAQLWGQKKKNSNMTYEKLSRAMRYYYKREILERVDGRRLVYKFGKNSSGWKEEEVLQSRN
As to conditions: protein: recombinant; tags: N-terminal GST; dsDNA, one strand shown. The essentials:
as §1

The target of assay [9] is CRX (Homo sapiens, UniProt O43186 1-299). The settings on record: protein: recombinant; tags: N-terminal GST; dsDNA, one strand shown. The essentials:
as §1

In assay [10] the target is ETV1 (Homo sapiens, UniProt P50549 1-477). The settings on record: protein: recombinant; tags: N-terminal GST; dsDNA, one strand shown. The essentials: as §1
Chain of ETV1 (P50549 whole entry): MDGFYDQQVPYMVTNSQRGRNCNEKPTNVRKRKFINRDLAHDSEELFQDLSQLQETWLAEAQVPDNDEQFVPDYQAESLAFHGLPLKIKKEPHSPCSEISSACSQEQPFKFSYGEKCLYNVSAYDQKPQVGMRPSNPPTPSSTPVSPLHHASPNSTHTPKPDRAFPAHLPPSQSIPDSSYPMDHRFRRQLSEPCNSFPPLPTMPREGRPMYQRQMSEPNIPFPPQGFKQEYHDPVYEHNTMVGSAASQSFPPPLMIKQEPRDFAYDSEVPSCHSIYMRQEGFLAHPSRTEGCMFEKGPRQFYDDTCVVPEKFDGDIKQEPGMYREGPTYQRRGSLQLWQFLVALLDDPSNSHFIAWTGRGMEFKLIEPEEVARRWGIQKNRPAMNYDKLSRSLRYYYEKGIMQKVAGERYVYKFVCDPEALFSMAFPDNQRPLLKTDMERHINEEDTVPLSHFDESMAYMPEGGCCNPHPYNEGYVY
Assay [11] has as its target T6, ERF (Homo sapiens, UniProt P50548 1-548).
T6 sequence: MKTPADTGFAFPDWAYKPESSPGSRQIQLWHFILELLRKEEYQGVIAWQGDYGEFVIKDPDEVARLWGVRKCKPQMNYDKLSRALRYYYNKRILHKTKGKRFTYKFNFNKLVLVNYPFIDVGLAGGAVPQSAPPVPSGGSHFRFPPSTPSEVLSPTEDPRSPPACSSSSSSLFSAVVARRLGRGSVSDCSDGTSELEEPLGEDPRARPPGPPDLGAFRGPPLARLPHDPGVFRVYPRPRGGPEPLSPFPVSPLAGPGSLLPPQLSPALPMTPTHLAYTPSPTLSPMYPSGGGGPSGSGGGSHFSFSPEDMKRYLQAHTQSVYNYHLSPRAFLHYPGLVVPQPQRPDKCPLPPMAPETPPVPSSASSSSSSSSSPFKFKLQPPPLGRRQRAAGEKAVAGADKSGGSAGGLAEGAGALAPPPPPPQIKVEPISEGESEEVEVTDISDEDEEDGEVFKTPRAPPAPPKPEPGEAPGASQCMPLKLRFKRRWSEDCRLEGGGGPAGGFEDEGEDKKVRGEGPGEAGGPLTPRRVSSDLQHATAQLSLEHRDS
The settings on record: protein: recombinant; tags: N-terminal GST; dsDNA, one strand shown. The essentials: as §1

The target in assay [12] is T7, ETV3L (Homo sapiens, UniProt Q6ZN32 1-361).
T7 sequence: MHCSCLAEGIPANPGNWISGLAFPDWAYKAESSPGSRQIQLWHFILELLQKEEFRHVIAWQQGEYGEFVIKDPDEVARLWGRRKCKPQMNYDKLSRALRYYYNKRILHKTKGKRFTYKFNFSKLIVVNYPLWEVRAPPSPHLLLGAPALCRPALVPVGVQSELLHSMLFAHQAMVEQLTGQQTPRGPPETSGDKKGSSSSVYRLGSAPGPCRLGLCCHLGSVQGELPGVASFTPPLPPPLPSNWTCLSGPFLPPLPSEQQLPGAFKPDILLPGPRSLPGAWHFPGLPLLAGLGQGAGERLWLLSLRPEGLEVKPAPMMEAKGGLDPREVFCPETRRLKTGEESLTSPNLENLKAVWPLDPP
The settings on record: protein: recombinant; tags: N-terminal GST; dsDNA, one strand shown. The essentials: as §1

Assay [13] deals with T8, ETS2 (Homo sapiens, UniProt P15036 1-469).
T8 sequence: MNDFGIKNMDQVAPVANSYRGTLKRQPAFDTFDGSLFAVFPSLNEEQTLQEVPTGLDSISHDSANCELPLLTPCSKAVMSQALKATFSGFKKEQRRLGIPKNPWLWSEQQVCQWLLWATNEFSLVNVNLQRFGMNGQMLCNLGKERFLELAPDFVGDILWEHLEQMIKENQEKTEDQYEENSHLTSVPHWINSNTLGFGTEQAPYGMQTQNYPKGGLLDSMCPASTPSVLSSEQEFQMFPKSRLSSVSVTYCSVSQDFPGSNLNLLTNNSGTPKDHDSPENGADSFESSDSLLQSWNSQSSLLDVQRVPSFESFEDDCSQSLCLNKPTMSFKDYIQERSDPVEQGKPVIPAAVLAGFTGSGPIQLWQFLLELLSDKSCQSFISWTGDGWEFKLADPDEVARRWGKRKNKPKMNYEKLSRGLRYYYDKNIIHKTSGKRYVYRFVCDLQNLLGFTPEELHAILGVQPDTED
The settings on record: protein: recombinant; tags: N-terminal GST; dsDNA, one strand shown. The essentials:
as §1

Assay [14] has as its target T9, SPDEF (Homo sapiens, UniProt O95238 1-335).
T9 sequence: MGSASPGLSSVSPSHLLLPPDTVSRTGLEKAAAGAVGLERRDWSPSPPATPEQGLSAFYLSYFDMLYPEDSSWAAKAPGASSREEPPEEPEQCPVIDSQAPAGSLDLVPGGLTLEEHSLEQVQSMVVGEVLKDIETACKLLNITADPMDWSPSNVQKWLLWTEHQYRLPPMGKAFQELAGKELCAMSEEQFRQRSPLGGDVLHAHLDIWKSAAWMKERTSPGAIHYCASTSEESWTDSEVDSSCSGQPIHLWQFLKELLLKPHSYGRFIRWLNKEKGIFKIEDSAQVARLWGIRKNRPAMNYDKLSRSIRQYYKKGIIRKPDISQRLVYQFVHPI
As to conditions: protein: recombinant; tags: N-terminal GST; dsDNA, one strand shown. A digest of the protocol: as §1

Assay [15] deals with T10, ETV7 (Homo sapiens, UniProt Q9Y603 1-341).
T10 sequence: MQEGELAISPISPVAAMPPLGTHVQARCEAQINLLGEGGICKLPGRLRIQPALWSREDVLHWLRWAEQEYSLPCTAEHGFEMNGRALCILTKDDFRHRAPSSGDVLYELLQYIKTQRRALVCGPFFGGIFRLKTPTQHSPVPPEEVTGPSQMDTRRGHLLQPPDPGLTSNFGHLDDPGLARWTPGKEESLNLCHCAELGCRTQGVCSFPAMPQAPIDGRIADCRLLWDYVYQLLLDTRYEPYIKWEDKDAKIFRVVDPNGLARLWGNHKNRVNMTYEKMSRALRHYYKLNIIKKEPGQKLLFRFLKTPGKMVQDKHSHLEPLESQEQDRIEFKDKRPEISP
As to conditions: protein: recombinant; tags: N-terminal GST; dsDNA, one strand shown. The essentials:
as §1

For assay [16], the target named is T11, ELF5 (Homo sapiens, UniProt Q9UKW6-2 1-255).
T11 sequence: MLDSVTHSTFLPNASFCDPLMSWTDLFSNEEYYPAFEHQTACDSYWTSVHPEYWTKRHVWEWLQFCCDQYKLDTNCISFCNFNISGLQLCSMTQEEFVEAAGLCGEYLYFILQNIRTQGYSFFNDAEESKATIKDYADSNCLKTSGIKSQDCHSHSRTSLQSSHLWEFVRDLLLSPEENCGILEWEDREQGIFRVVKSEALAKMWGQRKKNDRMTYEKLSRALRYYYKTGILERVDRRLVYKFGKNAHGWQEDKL
As to conditions: protein: recombinant; tags: N-terminal GST; dsDNA, one strand shown. The essentials: as §1

The target of assay [17] is T12, ETV3 (Homo sapiens, UniProt P41162-2 1-143).
T12 sequence: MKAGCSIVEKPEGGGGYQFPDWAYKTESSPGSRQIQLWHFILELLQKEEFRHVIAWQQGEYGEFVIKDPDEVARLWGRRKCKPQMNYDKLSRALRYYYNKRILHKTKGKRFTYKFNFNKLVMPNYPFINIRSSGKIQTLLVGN
The settings on record: protein: recombinant; tags: N-terminal GST; dsDNA, one strand shown. A digest of the protocol:
as §1

In assay [18] the target is ETV6 (Homo sapiens, UniProt P41212 1-452). The settings on record: protein: recombinant; tags: N-terminal GST; dsDNA, one strand shown. The essentials: as §1
Chain of ETV6 (P41212 whole entry): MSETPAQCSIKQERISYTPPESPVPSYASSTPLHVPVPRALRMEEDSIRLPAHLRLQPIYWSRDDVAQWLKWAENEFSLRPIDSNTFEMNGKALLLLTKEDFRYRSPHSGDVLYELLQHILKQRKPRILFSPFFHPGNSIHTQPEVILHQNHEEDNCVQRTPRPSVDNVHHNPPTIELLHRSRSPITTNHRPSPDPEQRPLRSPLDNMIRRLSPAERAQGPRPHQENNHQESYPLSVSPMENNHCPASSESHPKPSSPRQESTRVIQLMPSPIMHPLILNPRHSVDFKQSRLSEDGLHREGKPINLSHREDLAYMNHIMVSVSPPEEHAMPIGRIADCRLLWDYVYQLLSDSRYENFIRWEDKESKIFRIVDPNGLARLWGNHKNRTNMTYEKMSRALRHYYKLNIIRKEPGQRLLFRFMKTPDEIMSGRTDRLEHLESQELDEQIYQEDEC

Chain of ETV5 (P41161 whole entry): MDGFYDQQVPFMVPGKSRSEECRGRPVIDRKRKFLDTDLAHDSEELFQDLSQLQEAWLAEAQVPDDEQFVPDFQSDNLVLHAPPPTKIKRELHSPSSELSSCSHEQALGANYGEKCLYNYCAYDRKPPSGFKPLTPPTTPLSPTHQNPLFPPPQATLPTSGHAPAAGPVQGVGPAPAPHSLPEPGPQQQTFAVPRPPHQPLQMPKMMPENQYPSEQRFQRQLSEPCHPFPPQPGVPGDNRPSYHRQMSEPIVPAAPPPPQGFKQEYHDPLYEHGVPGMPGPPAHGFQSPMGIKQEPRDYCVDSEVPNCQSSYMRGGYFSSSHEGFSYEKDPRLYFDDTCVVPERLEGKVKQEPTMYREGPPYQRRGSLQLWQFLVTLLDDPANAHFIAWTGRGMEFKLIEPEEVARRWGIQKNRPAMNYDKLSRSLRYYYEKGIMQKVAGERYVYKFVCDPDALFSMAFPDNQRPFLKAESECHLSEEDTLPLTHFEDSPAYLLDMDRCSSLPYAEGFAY
Chain of CRX (O43186 whole entry): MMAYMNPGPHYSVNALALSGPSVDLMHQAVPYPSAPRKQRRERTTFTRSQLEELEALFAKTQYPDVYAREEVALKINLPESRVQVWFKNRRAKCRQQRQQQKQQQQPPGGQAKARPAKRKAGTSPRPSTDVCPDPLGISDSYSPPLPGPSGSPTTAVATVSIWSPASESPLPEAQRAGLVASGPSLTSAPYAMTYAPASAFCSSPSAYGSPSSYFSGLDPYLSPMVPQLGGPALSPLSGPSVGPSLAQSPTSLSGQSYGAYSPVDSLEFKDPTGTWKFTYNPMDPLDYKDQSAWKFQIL
Chain of HSF1 (Q00613 whole entry): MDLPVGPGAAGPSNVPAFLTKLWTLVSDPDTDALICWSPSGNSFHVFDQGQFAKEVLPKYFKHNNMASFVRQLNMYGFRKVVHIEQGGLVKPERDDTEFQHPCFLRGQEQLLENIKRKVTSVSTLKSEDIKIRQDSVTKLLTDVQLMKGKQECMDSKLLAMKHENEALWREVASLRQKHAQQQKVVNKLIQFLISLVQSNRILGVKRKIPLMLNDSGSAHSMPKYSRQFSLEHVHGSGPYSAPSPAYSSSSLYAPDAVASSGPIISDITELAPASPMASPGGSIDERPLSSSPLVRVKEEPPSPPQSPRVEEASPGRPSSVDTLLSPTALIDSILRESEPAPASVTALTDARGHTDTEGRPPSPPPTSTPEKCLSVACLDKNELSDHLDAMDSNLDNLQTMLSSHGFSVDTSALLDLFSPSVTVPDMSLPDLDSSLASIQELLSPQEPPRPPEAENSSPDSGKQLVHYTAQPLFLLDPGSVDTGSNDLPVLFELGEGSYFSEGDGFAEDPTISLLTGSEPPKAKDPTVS
Chain of ELF4 (Q99607 whole entry): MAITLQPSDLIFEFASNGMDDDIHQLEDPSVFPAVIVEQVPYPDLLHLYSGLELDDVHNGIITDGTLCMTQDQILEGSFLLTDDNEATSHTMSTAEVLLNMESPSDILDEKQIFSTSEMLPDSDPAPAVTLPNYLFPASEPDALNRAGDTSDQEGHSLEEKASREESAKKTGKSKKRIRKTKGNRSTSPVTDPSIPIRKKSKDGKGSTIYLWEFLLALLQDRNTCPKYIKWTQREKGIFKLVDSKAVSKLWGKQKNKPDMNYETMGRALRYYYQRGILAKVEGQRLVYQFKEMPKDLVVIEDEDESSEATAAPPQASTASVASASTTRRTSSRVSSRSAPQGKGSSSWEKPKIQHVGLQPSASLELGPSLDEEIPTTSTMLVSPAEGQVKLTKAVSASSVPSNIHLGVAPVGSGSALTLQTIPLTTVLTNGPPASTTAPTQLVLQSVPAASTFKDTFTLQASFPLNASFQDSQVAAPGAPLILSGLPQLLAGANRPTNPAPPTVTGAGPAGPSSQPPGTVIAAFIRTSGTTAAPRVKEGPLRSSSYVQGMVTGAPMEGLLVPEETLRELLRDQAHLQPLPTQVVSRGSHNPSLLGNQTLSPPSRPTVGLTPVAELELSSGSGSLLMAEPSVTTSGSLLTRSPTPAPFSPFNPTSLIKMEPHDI

For the sequence TAGCAC, the binding signal in assay [1] was 1.22 fold enrichment (6-mer frequency, TF over GST control); in assay [2], 1.14 fold enrichment (6-mer frequency, TF over GST control); in [3], 1.24 fold enrichment (6-mer frequency, TF over GST control); in assay [4], 1.04 fold enrichment (6-mer frequency, TF over GST control); in assay [5] it was 1.18 fold enrichment (6-mer frequency, TF over GST control); in assay [6], 1.11 fold enrichment (6-mer frequency, TF over GST control). Also, the binding signal in assay [7] was 1.25 fold enrichment (6-mer frequency, TF over GST control); in [8] it was 1.15 fold enrichment (6-mer frequency, TF over GST control); in assay [9], 1.22 fold enrichment (6-mer frequency, TF over GST control); in assay [10] it was 1.19 fold enrichment (6-mer frequency, TF over GST control); in [11] it was 1.33 fold enrichment (6-mer frequency, TF over GST control); in [12] it was 1.21 fold enrichment (6-mer frequency, TF over GST control). For the same sequence, the binding signal was 1.15 fold enrichment (6-mer frequency, TF over GST control) in assay [13]; 1.14 fold enrichment (6-mer frequency, TF over GST control) in assay [14]; 1.08 fold enrichment (6-mer frequency, TF over GST control) in assay [15]; 1.09 fold enrichment (6-mer frequency, TF over GST control) in assay [16]; 1.1 fold enrichment (6-mer frequency, TF over GST control) in [17]; 1.02 fold enrichment (6-mer frequency, TF over GST control) in assay [18].
